Screening data from PubChem.
YB-1 expression = YB-1 expression inhibition. U2OS, qRT-PCR YB-1 vs CDIP delta delta Cp, 16 h; hits give high values; zero = DMSO, each unit about twofold. delta delta Cp (YB-1 minus CDIP) (test concentration not listed). 30,000 tested, 0.37% active;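 active = delta delta Cp rounded down to an integer at or above 3, about 3 SD of DMSO wells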;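 also: higher means less YB-1 transcript or more CDIP transcript relative to DMSO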
NOMO-1 viab = STK33 inhibitor candidate reducing NOMO-1 cell viability; NOMO-1 AML viability, CellTiter-Glo luminescence, 72 h; inhibition, % (no concentration beside the values); 37,000 tested, 7.5% active; AID 2330; in the data active = inhibition above about 80%; inconclusive = no clear call, values can overlap the other calls
PD-1 reverse act = activators reversing PD-1 mediated T-cell inhibition; primary human CD4 T cells, PD-L1 beads, CellTiter-Glo 96 h; activation, % (concentration not given with the values); 29,000 tested, under 10 active; call rule not given here;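 also: 0% = median vehicle wells and 100% = positive control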
ROS inducer = raises reactive oxygen species in U2OS cancer cells. 46,000 tested, 2% active. U2OS ROS induction, H2DCF-DA fluorescence. ROS induction (% of piperlongumine), % at 10 µM. AID 624156; in the data active = ROS induction above about 79%, passing the limit was not always enough; inconclusive = no clear call, values can overlap the other calls;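 also: 0% = DMSO vehicle median and 100% = reference compound median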
Active calls of the source: *; ? = inconclusive; . = no result given; ! = not confirmed by another sample. The entries come from a sample that favours hits as a whole.

SMILES	YB-1 expression	NOMO-1 viab	PD-1 reverse act	ROS inducer
CCN1C(=O)C(O)(CC(=O)c2ccco2)c2cc(Br)ccc21 (configuration not stated)	.	122*	-13	-2
C=C1C(=O)O[C@@H]2C3O[C@]3(C)CC/C=C(/C)CC[C@@H]12 (some centres not stated)	-0.016	107*	.	92*
O=C(CCCCCC(=O)Nc1ccccc1O)N/N=C/c1cccc(O)c1	0.14	.	.	-3
CC1(C)C(=O)C=C[C@@]2(C)C1C=C[C@]1(C)C2CC[C@@]2(C)[C@H](c3ccoc3)OC(=O)C3OC321 (some centres not stated)	-0.44	107*	.	65
C[C@H]1CN([C@@H](C)CO)C(=O)c2cccc(NC(=O)CCCCCC(=O)Nc3ccccc3N)c2O[C@H]1CN(C)CC1CCCCC1	0.34	52	2	13
C[C@H]1CN([C@@H](C)CO)C(=O)c2cccc(NC(=O)Nc3ccc4c(c3)OCO4)c2O[C@@H]1CN(C)Cc1ccc(C(F)(F)F)cc1	-0.45	110*	-3	70
CCOC(=O)c1c(NC(=O)C(C)Oc2ccccc2)sc(C)c1C (configuration not stated)	.	-2	-3	8
Cc1ccccc1OCC(=O)NC(c1ccccc1)c1c(O)ccc2ccccc12 (configuration not stated)	.	.	.	-1
C[C@H](CO)N1C[C@H](C)[C@@H](CN(C)Cc2ccc(C(=O)Nc3ccccc3N)cc2)Oc2c(cccc2N(C)C)C1=O	-0.23	44	1	33
C[C@H]1CN([C@@H](C)CO)C(=O)c2cc(NC(=O)Nc3cccc4ccccc34)ccc2O[C@H]1CN(C)Cc1ccc(Cl)c(Cl)c1	-0.23	?	-2	15
CC1CCCCN1CCNC(=O)CCc1nnc2n(Cc3ccc(F)cc3)c(=O)c3ccccc3n12 (configuration not stated)	.	.	.	-4
COc1ccc(OC)c2c(N3CCOCC3)cc(C(F)(F)F)nc12	.	.	.	-17
CN(C(=S)Nc1ccccc1)C1CCC(C2OCCO2)CC1O (configuration not stated)	.	.	.	-1
Cc1ccnc(NC(c2ccsc2)c2ccc3ccc(C)nc3c2O)c1 (configuration not stated)	.	89*	-17	?
CCCn1c2ccccc2c2nnc(SCC(=O)O)nc21	.	9	.	.
C[C@@H]1CCCCO[C@@H](CN(C)Cc2ccc(Cl)c(Cl)c2)[C@@H](C)CN([C@H](C)CO)C(=O)c2cc(NC(=O)c3ccccc3)ccc2O1	0.32	122*	-6	34
Cc1nn(Cc2cccc(C(=O)NC(=O)Nc3ccc(Cl)cc3)c2)c(C)c1Br	-0.42	107*	3	-5
C[C@@H]1CN([C@H](C)CO)C(=O)c2cccc(NC(=O)CCCCCC(=O)Nc3ccccc3N)c2O[C@H]1CN(C)CC1CC1	0.15	122*	0	?
Cc1ccc(S(=O)(=O)NN2C(=O)S/C(=C/c3ccccc3)C2=S)cc1	.	.	.	16
CCCn1c2ccccc2c2nnc(Sc3ccc4nsnc4c3[N+](=O)[O-])nc21	.	105*	.	.
Cc1ccsc1/C=N/NC(=O)CCCCCCC(=O)O	0.17	.	.	3
COc1ccc(NC(=O)Nc2ccc3c(c2)C(=O)N([C@@H](C)CO)C[C@H](C)[C@H](CN(C)Cc2ccncc2)O3)cc1	0.2	103*	1	-7
C[C@@H]1CN([C@@H](C)CO)C(=O)Cc2cc(NS(=O)(=O)c3ccccc3)ccc2O[C@@H]1CN(C)Cc1ccc(C(F)(F)F)cc1	0.18	11	.	15
CC1(C)O[C@@H]2[C@H](O1)[C@@H](CO)O[C@H]2n1cnc2c(N)ncnc21	-0.36	-11	0	85*
CC(C)(C)c1ccc(C(=O)N2CCCC2)cc1	-0.6	9	2	-4
SMILES	YB-1 expression	NOMO-1 viab	PD-1 reverse act	ROS inducer
O=C(O)CCCCCC(=O)N/N=C/CCC1CCCCC1	0.28	.	.	-4
CN(C)c1cnn(-c2cnc3ccccc3n2)c(=O)c1Cl	.	.	.	-16
O=C1/C(=C\c2c[nH]c3ccccc23)C(c2ccccc2)Oc2ccccc21 (configuration not stated)	-0.1	121*	1	29
C[C@H]1CN([C@@H](C)CO)C(=O)c2cc(NC(=O)C3CCCCC3)ccc2O[C@@H]1CN(C)Cc1ccc(Oc2ccccc2)cc1	0.13	21	-5	89*
COc1cc(O)c(C(=O)/C=C/c2ccccc2)c(OC)c1	0.14	93*	.	43
CN(C(=O)c1ccn[nH]1)C1CC(C)(C)N(C)C(C)(C)C1	.	.	.	9
Cc1ccc(C(=O)NCCc2nnc3ccc(SCC(=O)NC4CCCCC4)nn23)cc1	.	.	.	-3
CCn1c(Sc2ncnc3c2sc2nc(C)cc(C)c23)nnc1-c1cccs1	-0.081	104*	-1	6
O=C(CSc1n[nH]c(-c2ccccc2)n1)Nc1ccc(Br)cc1	.	-19	0	-8
CC1(C)C=Cc2c(c3occc3c3oc(-c4ccccc4)cc(=O)c23)O1	0.19	95*	1	223*
O=C(NO)c1cccc(C(=O)N/N=C/c2ccc(-c3ccccc3)cc2)c1	0.035	.	.	-18
C[C@H](CO)N1C[C@H](C)[C@H](CN(C)C(=O)Nc2ccc3c(c2)OCO3)Oc2c(NC(=O)Nc3ccc(C(F)(F)F)cc3)cccc2C1=O	-0.59	115*	-3	23
C[C@@H]1CN([C@@H](C)CO)C(=O)Cc2cc(NC(=O)Cc3cn(C)c4ccccc34)ccc2O[C@@H]1CN(C)Cc1ccccc1	0.39	37	-4	47
C[C@@H]1CN([C@H](C)CO)C(=O)c2cccc(NC(=O)Nc3ccc(C(F)(F)F)cc3)c2O[C@@H]1CN(C)C(=O)Nc1ccc2c(c1)OCO2	0.35	112*	-3	94*
C[C@H]1CN([C@@H](C)CO)C(=O)Cc2cc(NS(=O)(=O)c3ccccc3)ccc2O[C@H]1CN(C)Cc1ccc(Cl)c(Cl)c1	0.11	100*	0	39
C[C@H]1CN([C@@H](C)CO)C(=O)Cc2cc(NC(=O)Nc3ccc(C(F)(F)F)cc3)ccc2O[C@@H]1CN(C)Cc1ccc(-c2ccccc2)cc1	-0.14	127*	0	2
C[C@@H]1CN([C@@H](C)CO)C(=O)c2cc(NS(=O)(=O)c3ccc(F)cc3)ccc2O[C@@H]1CN(C)Cc1ccc(Cl)c(Cl)c1	0.18	110*	-3	55
